In the supplement of paper PMC6555819 one finds PBM binding z-score data, which are given here for 22 sequences.

For the experiment, the system named is RXRa homodimer (NR concentration 180 nM). Description: PBM binding z-score (relative to random genomic background probes); higher = stronger binding; sequences stand for … in GC…GCGATTGACAGCGTAGAATGAAGG
Put shortly: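 Custom Agilent 4×180K protein-binding microarrays carried double-stranded probes. Their 34-nt variable regions held direct-repeat seeds, single-nucleotide variants, half-site ablations and random human genomic background sequences. Arrays were incubated 1 h with ligand-free nuclear receptor dimers in PBS pH 7.4, 2% milk, 0.02% Triton X-100, 1 mM DTT, 0.2 mg/mL BSA and 0.4 mg/ml salmon testes DNA. Antibodies against each partner (one per run) detected binding, and scanned fluorescence was regression-normalized. Binding z-scores use random background probes as reference.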
TCTTGTAGATCAATAGAGGTTAATAAAGTGCGCT: the PBM binding z-score is 1.33.
In turn, GGAACGAGGGCAAGTTGATATCAGAGTTTGATGG showed a PBM binding z-score of 0.916.
The same measure for CGTCAAAGTTCAACTAAGGTAACGTGAAGCACGC: 5.49; for CTCGAAAGGTCGTGCTCAGGTGTGTATACCAAAC: 4.71; for TCTAGTTGGTCACGGAGGTCACACATGACGGGTA: 4.96.
The figure for CCGACTGGGGCATAAGGTTACCATAAGCCAGCCC is 1.13.
In turn, TAGCCTAGGTCATGGGCTAGTATACCACGCGAAC came in with a PBM binding z-score of 3.45.
In turn, CCTTCCGGGTCAAGGTTATAGCACGGGTGGTACG showed a PBM binding z-score of 4.97.
The same measure for TCATATAGGTCATACAGGTGAAAGTCGGCATCTA: 5.27; for ACTATTAGTTGACTTAGGGCAAACGATACGACGC: 0.56.
The same measure for GAAACGAGGGCAAAGTTGATAGCATCTGTCGACG: 2.3; for ACAGACAGGTGACTGAAGGTAACTCAGCTGGACG: 0.654.
The same measure for TGAAGGAGGTTATAAGATCAGGGAACGTTGCAAA: 1.56; for TATTGTAGATCAAGCAGGTTAAGAAAGCCTGAGT: 0.374; for TGTCAAAGTTCAAAGGTAACTTAAGTATCCACAC: 7.54.
The sequence TCTTGTAGATCAAAGGTTACGAAAGCCGAAGCCT gave a PBM binding z-score of 3.64.
The figure for ATATGTAGGTTAAGGGCCATTCAGGTTGGTTCGC is 1.21; for TCTGCTAGGTCCGTTGGTCAGCTAACGAGCTGCC it is -0.5; for CGTCAAAGTTCAAATAAGGTAACGTAAAGCACGC it is 5.4.
The figure for TCTATTAGTTGATTCGGGCAACCGAAACAGCGGA is 0.328; for CATACAGGATCAGCTAGGCCAGAGTAGGGACGGC it is -0.0715.
The same measure for ACAGGCAGGTGAGTGAAGGTAACTCAGCTGGACG: 0.135.
